Drawing on PubChem BioAssay (EPA / NIEHS), this text covers outcome and AC50 for nine molecules.

Active and inactive are the calls of the source. Rule for the calls: active = hit-call score of the fitted dose curve at least 0.9, where 1 is the maximum; inactive = score below 0.9.

The nature of test [1]: ATG_M_32_CIS: Attagene CIS-FACTORIAL HepG2 Assay for M32 Transcription Factor (Internal Marker) (AID 2282949).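 Note: background control marker of the multiplexed CIS panel rather than a real target.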 Conditions: HepG2 Attagene cis-factorial M32 reporter, mRNA; actives raise or lower the signal. The method in brief: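 HepG2 transfectants (cis-regulated reporter transcription units) dosed 24 h. Reporter mRNA by RT-PCR plus CE, analysed as gain or loss relative to DMSO.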

A short description of test [2]: ATG_M_06_CIS: Attagene CIS-FACTORIAL HepG2 Assay for M06 Transcription Factor (Internal Marker) (AID 2282950). Conditions: HepG2 Attagene CIS-FACTORIAL M06 internal marker reporter; actives raise or lower the signal. The method in brief: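 Fluorescence-labelled RT-PCR products from cis-promoter reporter units, cut with HpaI and resolved by capillary electrophoresis, give the signal. Cells are human HepG2, dosed for 24 h. Serves as background control, fitted relative to DMSO.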

Test [3] deals with Hepatocyte nuclear factor 6 (Homo sapiens) (UniProt Q9UBC0). The test is described as follows: ATG_HNF6_CIS: Attagene CIS-FACTORIAL HepG2 Assay for human Hepatocyte Nuclear Factor 6 (HNF6) (AID 2282952). Conditions: HepG2 Attagene cis-factorial HNF6 reporter transcription; actives raise or lower the signal. The method in brief:
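Endogenous factor activity read in transiently transfected HepG2 via promoter-regulated reporter transcripts. RNA harvested 24 h post-dosing, reverse-transcribed, PCR-amplified, FAM-labelled, HpaI-digested and resolved by capillary electrophoresis; fitted in both directions against DMSO.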

Test [4] deals with Heat shock factor protein 1 (Homo sapiens) (UniProt Q00613). The test is described as follows: ATG_HSE_CIS: Attagene CIS-FACTORIAL HepG2 Assay for human Heat Shock Transcription Factor 1 (HSE) (AID 2282953). Particulars: HepG2 HSE cis-reporter, Attagene RNA transcription; actives raise or lower the signal. The procedure, abridged:
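After a 24 h incubation with test chemical, transfected HepG2 cells were harvested for RNA; reporter transcripts were measured by RT-PCR and capillary electrophoresis. Values reflect gain or loss of signal relative to DMSO.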

The nature of test [5]: ATG_MRE_CIS: Attagene CIS-FACTORIAL HepG2 Assay for human Metal Responsive Element (MRE) (AID 2282954). Particulars: HepG2 MRE cis-reporter transcription, Attagene multiplex; actives raise or lower the signal. The method in brief: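 Endogenous MRE-dependent transcription read as reporter mRNA in transiently transfected human HepG2 cells at 24 h. RNA reverse-transcribed, PCR-amplified, labelled and resolved by capillary electrophoresis; gain or loss relative to DMSO.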

Test [6] concerns the target Paired box protein Pax-6 (Homo sapiens) (UniProt P26367). The test is described as follows: ATG_Pax6_CIS: Attagene CIS-FACTORIAL HepG2 Assay for human Paired Box 6 (PAX6) (AID 2282956). Conditions: HepG2 CIS-FACTORIAL PAX6 reporter transcription, RNA readout; actives raise or lower the signal. The method in brief:
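Fluorescent RT-PCR products separated by capillary electrophoresis report PAX6-linked promoter mRNA in HepG2 cells 24 h post-dose. Curves fitted bidirectionally, DMSO as negative control.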

Test [7] can be described thus: ATG_PXRE_CIS: Attagene CIS-FACTORIAL HepG2 Assay for human Pregnane X Receptor Element (PXRE) (AID 2282957). Particulars: HepG2 Attagene CIS-FACTORIAL PXRE reporter, mRNA; actives raise or lower the signal. The method in brief: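 Reporter transcripts under endogenous PXR-responsive cis-regulation quantified from total RNA of transfected HepG2 cells 24 h post-dosing, via RT-PCR with fluorescent primer extension and capillary electrophoresis. Gain or loss of signal fitted against DMSO baseline.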

A short description of test [8]: ATG_RORE_CIS: Attagene CIS-FACTORIAL HepG2 Assay for human RAR-related Orphan Receptor Element (RORE) (AID 2282959). Conditions: HepG2 Attagene cis-factorial RORE reporter, mRNA; actives raise or lower the signal. The method in brief: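 Cells were HepG2 carrying transfected cis-regulated reporter constructs, dosed for 24 hours. Total RNA was reverse-transcribed and reporter cDNA amplified, fluorescently labeled and sized by capillary electrophoresis. Activity was fitted bidirectionally relative to DMSO.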

Test [9] is described as follows: ATG_Sox_CIS: Attagene CIS-FACTORIAL HepG2 Assay for human SRY-box transcription factor (SOX) (AID 2282960). Particulars: HepG2 Attagene cis-factorial SOX reporter, mRNA; actives raise or lower the signal. The procedure, abridged:
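Transient MRTU transfection of HepG2; 24 h compound incubation; TriZol RNA, oligo(dT) RT, PCR, 6-FAM primer extension, HpaI cut, CE. Bidirectional fit, DMSO = baseline.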

The target in test [10] is Transcription factor Sp1 (Homo sapiens) (UniProt P08047). The experiment in a line: ATG_Sp1_CIS: Attagene CIS-FACTORIAL HepG2 Assay for human Specificity Protein 1 (Sp1) (AID 2282961). Particulars: HepG2 Sp1 cis-reporter transcription, actives raise or lower the signal. The procedure, abridged: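 Endogenous Sp1 activity was gauged in human liver HepG2 cells bearing transfected reporter units under a cis-regulating promoter. After 24 h dosing, reporter mRNA was quantified by RT-PCR with capillary electrophoresis, and activity fitted bidirectionally versus DMSO.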

Test [11] can be described thus: ATG_SREBP_CIS: Attagene CIS-FACTORIAL HepG2 Assay for human Sterol Regulatory Element Binding (SREBP) (AID 2282962). Particulars: HepG2 Attagene cis-factorial SREBP reporter, mRNA; actives raise or lower the signal. The method in brief:
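Endogenous factor activity is measured in HepG2 through multiplexed reporter units under cis-element control. Following a 24 h incubation, reporter transcripts are reverse-transcribed, PCR-amplified and sized by capillary electrophoresis; activity is fitted in both directions relative to DMSO.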

The nature of test [12]: ATG_TA_CIS: Attagene CIS-FACTORIAL HepG2 Assay for human TA Basal Promoter (AID 2282964). Particulars: HepG2 Attagene CIS-factorial TA basal promoter reporter; actives raise or lower the signal. The method in brief:
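Multiplexed mRNA reporter assay, HepG2, 24 h. Reporter cDNA amplified, 6-FAM primer-extended, HpaI-cut, CE-sized; DMSO = negative control and baseline.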

A short description of test [13]: ATG_TCF_b_cat_CIS: Attagene CIS-FACTORIAL HepG2 Assay for human T-Cell-Factor with beta-catenin (TCF/b-cat) (AID 2282965). Particulars: HepG2 TCF/beta-catenin cis-reporter transcription, actives raise or lower the signal. The procedure, abridged: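 Measured: reporter mRNA in HepG2 transiently transfected with cis-promoter reporter units, 24 h after chemical addition. Fitting was bidirectional, DMSO as negative control.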

Test [14] is described as follows: ATG_ISRE_CIS: Attagene CIS-FACTORIAL HepG2 Assay for human Interferon Regulatory Factor 1 (IRF1) binding to an Interferon-Stimulated Response Element (ISRE) (AID 2282948). Particulars: HepG2 ISRE cis-reporter (Attagene), mRNA transcription readout; actives raise or lower the signal. The method in brief: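 Multiplexed mRNA reporter readout in human liver HepG2 cells: cis-element-driven reporters transfected, compound added for 24 h, transcripts amplified, fluorescently labelled and sized by capillary electrophoresis; curve fitting bidirectional against DMSO.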

Test [15] is described as follows: ATG_PBREM_CIS: Attagene CIS-FACTORIAL HepG2 Assay for human Phenobarbital-responsive Enhancer Module (PBREM) (AID 2282955). Particulars: HepG2 PBREM cis-reporter, Attagene multiplexed transcription; actives raise or lower the signal. The method in brief: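 Fluorescence of labelled reporter cDNA fragments, resolved by capillary electrophoresis, gives mRNA induction in transfected HepG2 cells treated for 24 h; DMSO serves as negative control and baseline.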

For test [16], the target named is Signal transducer and activator of transcription 3 (Homo sapiens) (UniProt P40763). The experiment in a line: ATG_STAT3_CIS: Attagene CIS-FACTORIAL HepG2 Assay for human Signal Transducer and Activator of Transcription 3 (STAT3) (AID 2282963). Particulars: HepG2, Attagene cis-factorial STAT3 reporter transcription; actives raise or lower the signal. The method in brief:
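Readout is reporter transcript quantified by RT-PCR and capillary electrophoresis, with 6-FAM primer extension and HpaI digestion. Total RNA is taken 24 h after dosing transiently transfected HepG2 carrying cis-regulated reporter units. Bidirectional fit against DMSO.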

Test [17] concerns the target Hypoxia-inducible factor 1-alpha (Homo sapiens) (UniProt Q16665). The test is described as follows: ATG_HIF1a_CIS: Attagene CIS-FACTORIAL HepG2 Assay for human Hypoxia Inducible Factor 1 (HIF1A) (AID 2282951). Conditions: HepG2 Attagene cis-factorial HIF1a reporter transcription; actives raise or lower the signal. The procedure, abridged:
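Measures endogenous transcription-factor activity through cis-regulated reporter mRNA in HepG2. Cells dosed 24 h; transcripts quantified by RT-PCR with 6-FAM-labelled products separated by capillary electrophoresis; DMSO serves as negative control.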

Test [18] in a line: ATG_PPRE_CIS: Attagene CIS-FACTORIAL HepG2 Assay for human Peroxisome Proliferator-activated Response Element (PPRE) (AID 2282958). Conditions: HepG2 PPRE cis-element reporter, Attagene transcription factor profiling; actives raise or lower the signal. The procedure, abridged: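 Cells are first transfected transiently with the multiplexed reporter library, then dosed for 24 h. Total RNA is reverse-transcribed, amplified, fluorescently end-labeled and HpaI-cut before capillary electrophoresis; activity is fitted bidirectionally against DMSO controls.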

Sequence of Hypoxia-inducible factor 1-alpha (Homo sapiens) (Q16665 whole entry, looked up): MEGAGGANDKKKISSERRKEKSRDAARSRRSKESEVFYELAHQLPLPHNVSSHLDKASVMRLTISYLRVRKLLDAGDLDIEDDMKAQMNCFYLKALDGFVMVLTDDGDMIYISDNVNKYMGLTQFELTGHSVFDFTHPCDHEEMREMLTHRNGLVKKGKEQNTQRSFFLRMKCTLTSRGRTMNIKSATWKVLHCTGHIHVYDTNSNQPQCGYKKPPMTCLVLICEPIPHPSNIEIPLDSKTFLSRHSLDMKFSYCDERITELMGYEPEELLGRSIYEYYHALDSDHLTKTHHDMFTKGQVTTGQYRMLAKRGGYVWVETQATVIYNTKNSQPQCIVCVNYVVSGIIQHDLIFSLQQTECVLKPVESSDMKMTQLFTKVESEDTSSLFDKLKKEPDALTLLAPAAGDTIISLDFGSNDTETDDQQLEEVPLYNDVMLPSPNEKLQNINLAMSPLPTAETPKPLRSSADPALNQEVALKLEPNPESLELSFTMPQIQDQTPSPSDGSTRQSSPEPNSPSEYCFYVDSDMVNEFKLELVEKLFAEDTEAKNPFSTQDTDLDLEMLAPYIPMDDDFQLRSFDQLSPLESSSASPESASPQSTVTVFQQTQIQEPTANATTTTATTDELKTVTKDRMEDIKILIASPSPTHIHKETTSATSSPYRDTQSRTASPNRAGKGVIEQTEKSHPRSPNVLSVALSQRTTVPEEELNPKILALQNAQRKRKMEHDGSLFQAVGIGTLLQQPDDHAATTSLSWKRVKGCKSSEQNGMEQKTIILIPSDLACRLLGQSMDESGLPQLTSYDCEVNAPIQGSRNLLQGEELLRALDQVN
Sequence of Heat shock factor protein 1 (Homo sapiens) (Q00613 whole entry, looked up): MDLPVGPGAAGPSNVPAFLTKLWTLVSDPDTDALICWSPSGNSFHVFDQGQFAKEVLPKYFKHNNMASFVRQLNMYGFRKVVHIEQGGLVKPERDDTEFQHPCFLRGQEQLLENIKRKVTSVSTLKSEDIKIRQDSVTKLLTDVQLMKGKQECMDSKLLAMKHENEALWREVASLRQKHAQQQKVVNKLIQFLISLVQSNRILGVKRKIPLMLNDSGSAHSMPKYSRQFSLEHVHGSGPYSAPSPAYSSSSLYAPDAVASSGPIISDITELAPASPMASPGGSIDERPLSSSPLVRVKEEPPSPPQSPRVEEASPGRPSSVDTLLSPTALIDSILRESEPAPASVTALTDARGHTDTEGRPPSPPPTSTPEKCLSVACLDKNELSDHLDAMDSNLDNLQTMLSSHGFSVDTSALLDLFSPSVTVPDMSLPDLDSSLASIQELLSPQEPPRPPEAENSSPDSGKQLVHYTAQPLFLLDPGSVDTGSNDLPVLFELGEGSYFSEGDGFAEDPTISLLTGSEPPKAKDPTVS
Sequence of Transcription factor Sp1 (Homo sapiens) (P08047 whole entry, looked up): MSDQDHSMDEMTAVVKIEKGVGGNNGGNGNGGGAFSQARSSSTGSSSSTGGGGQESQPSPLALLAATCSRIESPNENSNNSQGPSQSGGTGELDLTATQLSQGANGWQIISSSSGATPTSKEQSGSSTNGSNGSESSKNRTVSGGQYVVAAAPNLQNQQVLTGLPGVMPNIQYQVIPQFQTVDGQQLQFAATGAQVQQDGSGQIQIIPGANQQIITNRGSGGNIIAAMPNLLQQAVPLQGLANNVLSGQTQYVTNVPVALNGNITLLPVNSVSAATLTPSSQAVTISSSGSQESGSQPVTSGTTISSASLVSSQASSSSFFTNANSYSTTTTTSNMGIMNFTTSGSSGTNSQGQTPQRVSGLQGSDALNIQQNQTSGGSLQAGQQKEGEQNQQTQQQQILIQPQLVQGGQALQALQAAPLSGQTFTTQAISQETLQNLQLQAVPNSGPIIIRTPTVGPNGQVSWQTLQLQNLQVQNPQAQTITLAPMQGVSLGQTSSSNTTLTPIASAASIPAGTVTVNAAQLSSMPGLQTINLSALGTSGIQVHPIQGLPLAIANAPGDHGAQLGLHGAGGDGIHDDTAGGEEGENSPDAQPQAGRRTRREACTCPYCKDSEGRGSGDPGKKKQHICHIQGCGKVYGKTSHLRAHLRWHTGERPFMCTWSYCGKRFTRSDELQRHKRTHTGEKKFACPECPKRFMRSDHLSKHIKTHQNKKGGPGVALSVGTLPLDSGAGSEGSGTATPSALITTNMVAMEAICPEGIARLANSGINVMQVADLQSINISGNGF
Sequence of Hepatocyte nuclear factor 6 (Homo sapiens) (Q9UBC0 whole entry, looked up): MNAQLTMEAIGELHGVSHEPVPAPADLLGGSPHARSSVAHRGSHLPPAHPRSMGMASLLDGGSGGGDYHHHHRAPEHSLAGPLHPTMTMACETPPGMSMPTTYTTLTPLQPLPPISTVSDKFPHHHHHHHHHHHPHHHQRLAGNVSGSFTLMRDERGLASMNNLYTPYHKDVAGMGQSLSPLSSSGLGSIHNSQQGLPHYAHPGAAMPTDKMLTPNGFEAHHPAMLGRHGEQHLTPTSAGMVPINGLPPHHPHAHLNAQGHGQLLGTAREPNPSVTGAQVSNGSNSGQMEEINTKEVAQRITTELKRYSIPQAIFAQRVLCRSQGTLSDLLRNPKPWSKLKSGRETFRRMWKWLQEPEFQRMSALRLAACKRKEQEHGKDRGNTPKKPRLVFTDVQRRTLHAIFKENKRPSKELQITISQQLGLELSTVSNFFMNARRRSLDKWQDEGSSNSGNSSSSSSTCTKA
Sequence of Paired box protein Pax-6 (Homo sapiens) (P26367 whole entry, looked up): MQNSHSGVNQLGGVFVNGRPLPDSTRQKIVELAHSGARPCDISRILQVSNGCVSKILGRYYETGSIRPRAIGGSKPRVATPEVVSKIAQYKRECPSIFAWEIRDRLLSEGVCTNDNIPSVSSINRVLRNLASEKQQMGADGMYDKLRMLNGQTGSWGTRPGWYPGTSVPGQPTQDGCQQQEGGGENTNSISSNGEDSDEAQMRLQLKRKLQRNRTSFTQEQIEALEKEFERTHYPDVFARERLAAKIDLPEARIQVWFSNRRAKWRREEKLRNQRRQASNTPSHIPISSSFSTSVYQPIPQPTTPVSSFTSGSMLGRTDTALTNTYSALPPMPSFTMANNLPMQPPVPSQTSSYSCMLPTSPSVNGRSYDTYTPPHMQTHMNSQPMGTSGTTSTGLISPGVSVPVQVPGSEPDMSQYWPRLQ
Sequence of Signal transducer and activator of transcription 3 (Homo sapiens) (P40763 whole entry, looked up): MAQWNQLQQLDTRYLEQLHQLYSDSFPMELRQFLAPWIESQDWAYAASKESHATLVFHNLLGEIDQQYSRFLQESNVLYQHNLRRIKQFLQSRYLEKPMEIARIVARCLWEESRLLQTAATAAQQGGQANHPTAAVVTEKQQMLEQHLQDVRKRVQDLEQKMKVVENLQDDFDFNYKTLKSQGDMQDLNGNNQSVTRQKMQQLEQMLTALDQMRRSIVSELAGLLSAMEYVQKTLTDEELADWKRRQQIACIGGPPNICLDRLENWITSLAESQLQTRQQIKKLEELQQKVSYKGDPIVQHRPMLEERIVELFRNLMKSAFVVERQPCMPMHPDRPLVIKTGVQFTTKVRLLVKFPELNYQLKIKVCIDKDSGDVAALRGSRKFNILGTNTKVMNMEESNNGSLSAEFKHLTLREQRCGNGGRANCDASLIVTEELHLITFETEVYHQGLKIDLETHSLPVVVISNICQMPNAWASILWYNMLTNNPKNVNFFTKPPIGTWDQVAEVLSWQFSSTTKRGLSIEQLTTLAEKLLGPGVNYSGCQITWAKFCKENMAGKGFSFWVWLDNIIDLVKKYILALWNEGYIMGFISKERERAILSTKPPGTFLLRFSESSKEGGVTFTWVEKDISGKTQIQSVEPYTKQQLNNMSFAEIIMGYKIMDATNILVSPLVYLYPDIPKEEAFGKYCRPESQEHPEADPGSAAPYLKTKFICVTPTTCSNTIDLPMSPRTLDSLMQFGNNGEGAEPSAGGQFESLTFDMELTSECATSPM

Take `Nc1c(S(=O)(=O)O)cc(Br)c2c1C(=O)c1ccccc1C2=O`: the result in [1], in test [2], in [3], in test [4], in test [6] and in test [9] was inactive. The call in test [10], in test [11] and in test [13] was inactive. For the same molecule, the AC50 in test [5] was 58 µM (active); in [7], 22.4 µM (active); in test [8], 100 µM (active); in test [12] it was 100 µM (active).
In the case of `CCCCCCCCCCCC(=O)OCC(O)CO` (stereo not given), the molecule was classed as inactive in test [14], in test [1], in [2], in [3], in test [4] and in test [5]. The result in test [15], in test [6], in test [8], in test [9], in test [10] and in test [16] was inactive. Also, the outcome in [12] and in test [13] was inactive. Besides, the figures for the AC50 in test [7] and in [11] were 169 µM (active) and 100 µM (active), respectively.
With `O=C(O)c1cccnc1C(=O)O`, the outcome in [14], in test [1], in [2], in [3], in [4] and in [5] was inactive. For the same molecule, the call in test [6], in test [7], in test [8], in [9], in test [10] and in test [11] was inactive. The result in [16], in test [12] and in test [13] was inactive.
With `O=C(O)CCCCCCCCCCCC(=O)O`, the outcome in [14], in test [1], in [17], in test [4], in test [5] and in test [6] was inactive. Moreover, the molecule was called inactive in [7], in test [18], in test [8], in [9], in [10] and in test [11]. Also, the molecule was classed as inactive in [12] and in test [13].
`CCCCC1(COC(=O)CCC(=O)O)C(=O)N(c2ccccc2)N(c2ccccc2)C1=O`: the outcome in [14], in test [1], in test [2], in test [3], in test [4] and in test [5] was inactive. The result in [6], in [18], in test [8], in test [9], in [10] and in [11] was inactive. In addition, the molecule was classed as inactive in [16], in [12] and in test [13]. Further, the AC50 in test [7] is 19.5 µM (active).
Turning to `Nc1c(Cl)cc(Cl)cc1[N+](=O)[O-]`, the call in test [1], in test [2], in [3], in [5], in test [15] and in test [6] was inactive. Further, the molecule was called inactive in [10], in [11], in [16], in [12] and in [13]. For the same molecule, the AC50 in [7] is 27.7 µM (active).
As to `CCCC(=O)C(CC)Sc1ccoc1C` (stereo not given), the outcome in test [14], in test [2], in test [17], in [5], in test [15] and in test [8] was inactive. Moreover, the call in test [9], in [10], in test [11], in test [16], in test [12] and in [13] was inactive. For the same molecule, in test [7], the AC50 is 5.68 µM (active).
Turning to `CC1CCC(C(C)C)C(O)C1` (stereo not given), the outcome in test [14], in test [1], in test [2], in test [17], in [5] and in [15] was inactive. The molecule was classed as inactive in test [6], in [7], in test [18], in test [8], in test [9] and in test [10]. The outcome in [11], in test [16], in test [12] and in [13] was inactive.
As for `CC(C)(CO)[C@@H](O)C(=O)NCCC(=O)O`, the molecule was classed as inactive in test [14], in test [1], in [2], in [3], in test [4] and in test [5]. Further, the molecule was called inactive in test [6], in [18], in test [9], in [10], in test [11] and in test [16]. In addition, the molecule was classed as inactive in [12] and in [13]. The AC50 in test [7] is 53.4 µM (active).

For orientation: AC50 means the concentration giving half of the maximal activity seen.
